From PubChem BioAssay
Inconclusive results are not listed. The source made the active and inactive calls.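 Rule for the calls, unless noted: active = normalized viability below 100% at a tested concentration; inactive = the rest.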

Legend:
[1] = viability loss in pontine glioma line – cell-based, SU-DIPG-XVII, MIPE5.0, CellTiter-Glo, qHTS, dose response (AID 1347060; cut-off not given, nearly all actives have AC50 up to about 26 µM;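 for AC50: cells exposed to compound for 48 hours before viability readout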); details: CellTiter-Glo ATP luminescence
[2] = viability loss in pontine glioma line – cell-based, SU-DIPG-XIII, MIPE4.0, CellTiter-Glo, qHTS, dose response (AID 1347061; cut-off not given, nearly all actives have AC50 up to about 37 µM;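 note: cells exposed to compound for 48 hours before readout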); details: CellTiter-Glo ATP luminescence
[3] = viability loss in pontine glioma line – cell-based, JHH-DIPG-1, MIPE4.0, CellTiter-Glo, qHTS, dose response (AID 1347062; cut-off not given, nearly all actives have AC50 up to about 27 µM;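 for AC50: cells exposed to compound for two days before readout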); details: JHH-DIPG-1 viability, CellTiter-Glo ATP luminescence
[4] = viability loss in pontine glioma line – cell-based, SU-DIPG-XIII, MIPE5.0, CellTiter-Glo, qHTS, dose response (AID 1347064; cut-off not given, nearly all actives have AC50 up to about 23 µM;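 for AC50: cells exposed to compound for 48 hours before the viability read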); details: CellTiter-Glo ATP luminescence
[5] = viability loss in pontine glioma line – cell-based, SU-DIPG-XXV, MIPE5.0, CellTiter-Glo, qHTS, dose response (AID 1347065; cut-off not given, nearly all actives have AC50 up to about 26 µM;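 note: cells exposed to compound for 48 hours before ATP readout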); details: CellTiter-Glo ATP luminescence
[6] = growth inhibition of DIPG cells – cell-based, MIPE4.0 library, CellTiter-Glo luminescence, qHTS (AID 1347066; cut-off not given, nearly all actives have AC50 up to about 30 µM;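 note: cells exposed to compound for 48 hours before readout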); details: SU-DIPG-VI viability, CellTiter-Glo ATP luminescence
[7] = JHH-DIPG-1 glioma cell viability, MIPE5.0 library, CellTiter-Glo luminescence, qHTS (AID 1347067; cut-off not given, nearly all actives have AC50 up to about 26 µM;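 note: cells exposed to compound for 48 hours before readout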); details: JHH-DIPG-1 glioma viability, CellTiter-Glo ATP luminescence
[8] = growth inhibition of DIPG cells – cell-based, MIPE5.0 library, qHTS (AID 1347068; cut-off not given, nearly all actives have IC50 up to about 30 µM;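 for IC50: cells exposed to compound for 48 hours before viability readout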); details: SU-DIPG-XXV viability
[9] = viability loss with induced miR-34 in A549 – imaging, A549 dox-inducible miR-34, nuclei and caspase counts, primary screen (AID 1347080;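 active = compounds whose cell count with miR-34 switched on is under 0.7 times the count with it off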); details: A549 miR-34 inducible, Hoechst nuclei count, 48 h
[10] = MELAS cybrid and Rieske KO viability enhancers – cell-based, MELAS cybrids, Rieske KO mouse fibroblasts, CellTiter-Glo, primary screen (AID 1508586;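 active = mean z-score across replicates of 1.96 or higher in either the MELAS or the Rieske mutant cell line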;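 note: z relative to plate mean and SD of compound and empty wells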); details: low glucose
[11] = compounds altering HSF1 focus formation in cells – imaging, Selleck Cancer Library (AID 1347162; in the data active = plate-normalised HSF1 focus index below about 0.46); details: human cells, HSF1 nuclear foci imaging, at 10 µM; SSMD: measured here: HSF1 foci SSMD mean; cell count: measured here: cell number; plate-normalised HSF1 focus index: stronger effect = lower value
[12] = drug combination growth inhibition, ovarian cancer – cell-based, oncology-focused library, rucaparib conditional, profiling panel (AID 1508598); details: patient-derived ovarian cancer cells, CellTiter-Glo viability, 144 h, stronger effect = lower value
[13] = viability loss in pontine glioma line – cell-based, SU-DIPG-IV, MIPE4.0, CellTiter-Glo, qHTS, dose response (AID 1347063; cut-off not given, nearly all actives have AC50 up to about 30 µM;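 note: compound exposure lasted 48 hours before the viability readout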); details: CellTiter-Glo ATP luminescence
[14] = stronger effect = lower value, cell number ratio, induced over uninduced
[15] = measured here: relative caspase fold change +Dox/-Dox
[16] = measured here: total cells with miR-34 induction, stronger effect = lower value
[17] = measured here: total cells without miR-34 induction
[18] = MELAS cybrid survival, CellTiter-Glo 48 h, stronger effect = higher value
[19] = Rieske KO mouse fibroblast survival, CellTiter-Glo 72 h
[20] = at 0.000305 µM, OCI-C5x cells, with rucaparib 10 µM, 100% = cells with rucaparib alone
[21] = at 0.000305 µM, OCI-C5x cells, without rucaparib
[22] = at 0.000305 µM, OCI-P5x cells, with rucaparib 20 µM, 100% = cells with rucaparib alone
[23] = at 0.000305 µM, OCI-P5x cells, without rucaparib
[24] = at 0.00122 µM, OCI-C5x cells, with rucaparib 10 µM, 100% = cells with rucaparib alone
[25] = at 0.00122 µM, OCI-C5x cells, without rucaparib
[26] = at 0.00122 µM, OCI-P5x cells, with rucaparib 20 µM, 100% = cells with rucaparib alone
[27] = at 0.00122 µM, OCI-P5x cells, without rucaparib
[28] = at 0.00488 µM, OCI-C5x cells, with rucaparib 10 µM, 100% = cells with rucaparib alone
[29] = at 0.00488 µM, OCI-C5x cells, without rucaparib
[30] = at 0.00488 µM, OCI-P5x cells, with rucaparib 20 µM, 100% = cells with rucaparib alone
[31] = at 0.00488 µM, OCI-P5x cells, without rucaparib
[32] = at 0.0195 µM, OCI-C5x cells, with rucaparib 10 µM, 100% = cells with rucaparib alone
[33] = at 0.0195 µM, OCI-C5x cells, without rucaparib
[34] = at 0.0195 µM, OCI-P5x cells, with rucaparib 20 µM, 100% = cells with rucaparib alone
[35] = at 0.0195 µM, OCI-P5x cells, without rucaparib
[36] = at 0.0781 µM, OCI-C5x cells, with rucaparib 10 µM, 100% = cells with rucaparib alone
[37] = at 0.0781 µM, OCI-C5x cells, without rucaparib
[38] = at 0.0781 µM, OCI-P5x cells, with rucaparib 20 µM, 100% = cells with rucaparib alone
[39] = at 0.0781 µM, OCI-P5x cells, without rucaparib
[40] = at 0.313 µM, OCI-C5x cells, with rucaparib 10 µM, 100% = cells with rucaparib alone
[41] = at 0.313 µM, OCI-C5x cells, without rucaparib
[42] = at 0.313 µM, OCI-P5x cells, with rucaparib 20 µM, 100% = cells with rucaparib alone
[43] = at 0.313 µM, OCI-P5x cells, without rucaparib
[44] = at 1.25 µM, OCI-C5x cells, with rucaparib 10 µM, 100% = cells with rucaparib alone
[45] = at 1.25 µM, OCI-C5x cells, without rucaparib
[46] = at 1.25 µM, OCI-P5x cells, with rucaparib 20 µM, 100% = cells with rucaparib alone
[47] = at 1.25 µM, OCI-P5x cells, without rucaparib
[48] = at 5 µM, OCI-C5x cells, with rucaparib 10 µM, 100% = cells with rucaparib alone
[49] = at 5 µM, OCI-C5x cells, without rucaparib
[50] = at 5 µM, OCI-P5x cells, with rucaparib 20 µM, 100% = cells with rucaparib alone
[51] = at 5 µM, OCI-P5x cells, without rucaparib

Cc1c(Cn2c(C)nc3c(C(=O)O)cc(N4CCOCC4)cc32)cccc1C(F)(F)F
8880: cell count [9, 17]
0.912: z-score [10, 19]
0.358: fold change [9, 15]
inactive: outcome [1] | outcome [2] | outcome [3] | outcome [4] | outcome [5] | outcome [6] | outcome [7] | outcome [8] | fold change [9, 14] 0.907 | z-score [10, 18] -0.351
8050: cell count [9, 16]

COc1nc(C)cnc1NS(=O)(=O)c1cccnc1-c1ccc(-c2nnco2)cc1
8800: cell count [9, 17]
active: viability [12, 28] 98.1% | viability [12, 44] 97.7% | viability [12, 50] 99%
0.943: fold change [9, 15]
0.676: z-score [10, 19]
inactive: outcome [1] | outcome [2] | outcome [3] | outcome [4] | outcome [5] | outcome [6] | outcome [7] | outcome [8] | fold change [9, 14] 0.916 | plate-normalised HSF1 focus index [11] 1.13 | z-score [10, 18] -0.393 | viability [12, 20] 110% | viability [12, 21] 112% | viability [12, 22] 102% | viability [12, 23] 109% | viability [12, 24] 108% | viability [12, 25] 117% | viability [12, 26] 106% | viability [12, 27] 109% | viability [12, 29] 114% | viability [12, 30] 104% | viability [12, 31] 109% | viability [12, 32] 111% | viability [12, 33] 110% | viability [12, 34] 100% | viability [12, 35] 108% | viability [12, 36] 103% | viability [12, 37] 113% | viability [12, 38] 104% | viability [12, 39] 110% | viability [12, 40] 105% | viability [12, 41] 112% | viability [12, 42] 103% | viability [12, 43] 108% | viability [12, 45] 112% | viability [12, 46] 104% | viability [12, 47] 111% | viability [12, 48] 106% | viability [12, 49] 116% | viability [12, 51] 106%
8060: cell count [9, 16]
2.08: SSMD [11]
7220: cell count [11]

CN(C)CC(C)(C)CNc1nn2c(-c3ccccc3)nnc2cc1C1CCC1
active: AC50 [3] 16.6 µM
inactive: outcome [1] | outcome [2] | outcome [4] | outcome [5] | outcome [6] | outcome [7] | outcome [8]

CC1(C)C(N(O)C(=O)Nc2ccc(Cl)cc2)N(c2ccc(Cl)cc2)C(=O)N1CC(=O)N/N=C/C=C/c1ccc([N+](=O)[O-])o1 (stereo not drawn)
active: AC50 [1] 7.42 µM | AC50 [2] 26.4 µM | AC50 [3] 10.5 µM | AC50 [4] 3.72 µM | AC50 [5] 14.8 µM | AC50 [6] 20.9 µM | AC50 [7] 6.61 µM | IC50 [8] 18.6 µM

Cn1cc(-c2ccc3ncc(Cc4ccc5ncccc5c4)n3n2)cn1
8680: cell count [9, 16]
0.902: fold change [9, 15]
10000: cell count [9, 17]
inactive: outcome [1] | outcome [2] | outcome [3] | outcome [4] | outcome [5] | outcome [6] | outcome [7] | outcome [8] | fold change [9, 14] 0.865 | z-score [10, 18] -0.376
0.544: z-score [10, 19]

Cn1cnc2c(F)c(Nc3ccc(Br)cc3Cl)c(C(=O)NOCCO)cc21
3730: cell count [9, 17]
2.54: SSMD [11]
-0.489: z-score [10, 19]
inactive: outcome [6] | fold change [9, 14] 1.01 | plate-normalised HSF1 focus index [11] 1.09 | z-score [10, 18] -0.103 | viability [12, 20] 105% | viability [12, 21] 106% | viability [12, 24] 104% | viability [12, 28] 101% | viability [12, 32] 110% | viability [12, 36] 102% | viability [12, 40] 104%
3770: cell count [9, 16]
active: AC50 [1] 4.17 µM | AC50 [2] 10.5 µM | AC50 [3] 9.35 µM | AC50 [4] 5.9 µM | AC50 [5] 4.68 µM | AC50 [7] 0.833 µM | viability [12, 22] 80.8% | viability [12, 23] 84.9% | viability [12, 25] 92.6% | viability [12, 26] 81.4% | viability [12, 27] 82.8% | viability [12, 29] 93.7% | viability [12, 30] 70.3% | viability [12, 31] 75.1% | viability [12, 33] 92.3% | viability [12, 34] 56.4% | viability [12, 35] 70.1% | viability [12, 37] 83.8% | viability [12, 38] 53.5% | viability [12, 39] 65.2% | viability [12, 41] 80.4% | viability [12, 42] 43.6% | viability [12, 43] 59.6% | viability [12, 44] 84% | viability [12, 45] 82.2% | viability [12, 46] 38.2% | viability [12, 47] 61.5% | viability [12, 48] 49.5% | viability [12, 49] 51.1% | viability [12, 50] 25.6% | viability [12, 51] 32.7%
0.759: fold change [9, 15]
7320: cell count [11]

Cn1c(CNc2ccc(C(=N)N)cc2)nc2cc(C(=O)N(CCC(=O)O)c3ccccn3)ccc21
inactive: outcome [1] | outcome [2] | outcome [3] | outcome [4] | outcome [5] | outcome [6] | outcome [8]

CO[C@H]1/C=C/O[C@@]2(C)Oc3c(C)c(O)c4c(O)c(c5c(nc6cc(C)ccn65)c4c3C2=O)NC(=O)/C(C)=C\C=C\[C@H](C)[C@H](O)[C@@H](C)[C@@H](O)[C@@H](C)[C@H](OC(C)=O)[C@@H]1C
inactive: outcome [2] | outcome [3] | z-score [10, 18] 0.239
-0.714: z-score [10, 19]
active: AC50 [1] 16.6 µM | AC50 [4] 13.2 µM | AC50 [5] 23.5 µM | AC50 [7] 14.8 µM

COc1cc2c(cc1-c1c(C)noc1C)ncc1[nH]c(=O)n([C@H](C)c3ccccn3)c12
active: AC50 [2] 10.5 µM | AC50 [3] 23.5 µM | AC50 [13] 13.2 µM | AC50 [6] 4.18 µM
inactive: outcome [1] | outcome [7] | outcome [8]
